# Columns and labels:
# Assay in all cases: PBM binding z-score (relative to random genomic background probes); higher = stronger binding; sequences stand for … in GC…GCGATTGACAGCGTAGAATGAAGG
# [1] = test system: RARb homodimer (NR concentration 270 nM)
# Outline: (§1)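 Antibodies against each partner of ligand-free nuclear receptor dimers (one per run) detected binding on custom Agilent 4×180K protein-binding microarrays after 1 h incubation. The double-stranded probes had 34-nt variable regions carrying direct-repeat seeds, single-nucleotide variants, half-site ablations and random human genomic background sequences. Binding z-scores, from regression-normalized fluorescence, use the random background probes as reference.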
# [2] = test system: RARg:RXRa (NR concentration 270 nM, RXRa partner concentration 90 nM)
# Outline: as §1
# [3] = test system: RARg homodimer (NR concentration 270 nM)
# Outline: as §1
# [4] = test system: RXRa DBDmut IVT, anti-RXR (DBD mutation: RXRa K156A/R161A, NR concentration 90 nM)
# Outline: as §1
# [5] = test system: RXRa homodimer (NR concentration 180 nM)
# Outline: as §1
# [6] = test system: THRa:RXRa (NR concentration 90 nM, RXRa partner concentration 90 nM)
# Outline: as §1
# [7] = test system: THRa homodimer (NR concentration 90 nM)
# Outline: as §1
# [8] = test system: VDR homodimer (NR concentration 270 nM)
# Outline: as §1
Sequence,PBM binding z-score [1],PBM binding z-score [2],PBM binding z-score [3],PBM binding z-score [4],PBM binding z-score [5],PBM binding z-score [6],PBM binding z-score [7],PBM binding z-score [8]
TCGAGTAGGTTACCAAAGGGGCATTCAGCTTTCT,1.34,2.2,0.617,0.44,0.779,0.46,-0.71,0.0103
ATACCAAGGTAATCGTGAGGTCGTTGATACTAAC,1.44,1.55,0.586,0.482,1.2,3.27,2.64,3.08
CAAACTAGGTCAAGAGGTCTAAGTCCGCTTCCCG,3.42,4.23,4.4,1.73,2.76,2.82,1.1,1.23
TCTTGTAGATCAAAGGTTAATAAAGCCGAAGCCT,1.25,1.51,0.841,1.09,2.55,1.32,-0.223,0.243
TCTGCTAGGTCAACGATGGACAGCTAATCTGCTA,2.79,3.82,4.71,0.955,2.5,2.86,0.203,-0.736
GCTGCTAGTTCAGGTTGGTCAGCTAACGGGTACG,0.833,0.083,0.586,1.19,-0.153,-0.00713,-0.222,0.636
AATACAGGGTCATCGTAGGCCAGAGTACGCACAG,3.55,5.49,5.05,3.55,6.83,4.6,1.54,3.35
ATCTGTAGGTAAGACTCAGTTCAGTGAAGAACGC,0.419,0.15,-0.0533,0.0968,0.114,0.687,0.0437,0.939
CTCGAAAGGCCGGTTGAGGTGAGTATACGGATAA,0.451,0.273,0.383,-0.239,-0.037,3.54,0.438,-0.821
CGTCCAAGGTCAGAGAAGTCAGTGAATGCCGAGT,3.51,4.3,5.16,2.35,3.37,3.32,1.53,1.64
TATACAGGGTCAAAGGCCAGAGTACGAATGTCGA,3.67,5.46,5.12,3.02,6.7,3.76,0.87,3.4
CCTATTAGTTGACCATAAGGGCAGCCGAAGCTCG,1.55,0.749,0.64,0.252,0.392,1.36,0.892,0.242
ATCTCTAGGTAACCAAGTCCAGTGAATGCCGAAC,0.289,0.196,0.238,0.275,0.184,0.825,0.807,0.463
GTACCAATGTGAATAGGTCGTTGATGAGTAGGCG,0.0633,0.177,0.344,-0.108,0.356,-0.0211,-0.677,0.254
TCGAGTCGGTTACCAATGGGGCATTCAGCTTTCT,0.134,-0.35,-0.367,0.329,-0.284,-0.43,-0.423,-0.105
TCTATTAGTTGATTAAGGCAACCGAAACAGCGGA,-0.49,0.163,0.201,1.35,0.349,0.746,0.601,0.261
AGAATGAGGTTTTTAAGATCAGGGAATTGCGGTC,-0.159,-0.0419,-0.355,0.351,0.0313,0.216,-0.0732,-0.068
TCTGCTAGGTCAACGATGGTTAGCTAATCTGCTA,2.99,3.97,5.29,1.1,2.75,2.9,0.466,-0.391

Sequence,PBM binding z-score [1],PBM binding z-score [2],PBM binding z-score [3],PBM binding z-score [4],PBM binding z-score [5],PBM binding z-score [6],PBM binding z-score [7],PBM binding z-score [8]
TAGCCTAAGTCATTCAGGGGCCAGTATAGAAAGC,0.772,1.72,0.386,-0.0569,0.191,0.835,-0.418,-0.452
CAAACTAGGACACGAAAGGTCAAAGTCGAATGAC,4.86,5.9,5.66,1.45,6.74,4.08,1.94,2.91
ACTAGCTGGTCAGCTGAGGTCACACACAATTCGG,4.27,4.27,4.18,0.848,4.03,5.12,4.71,3.25
TCTAGCACGCCAGAGGGTCACTCAAGAGGTACGG,2.3,2.29,1.68,0.0776,2.41,1.48,-0.414,0.501
AGTACGAGGGCAATGAGTTGATAGCACGGGTGGC,1.2,1.06,1.62,2.1,0.711,1.07,-0.111,2.98
TCTAGCAGTCCAGAGGGTCACTCAAGAGGTACGG,2.78,2.4,1.91,0.0371,2.54,1.79,0.000359,0.904
TCAGACAGGTGCAGGTAACTCAGGTACGCAGTCG,-0.182,-0.0126,-0.0497,0.956,0.745,0.824,0.0725,0.478
ACTCGCAGGACAAAGGTCAGAGCTACGCCAGTGA,4.26,5.2,5.21,0.845,5.45,3.03,0.0955,0.474
TTACCAAGGTGAAAGGTCGCTGATGCACGCCTTG,2.77,4.17,2.3,0.982,5.52,3.19,0.725,0.555
GCAGACAGGTGAAACGCGGGTAACTCAGGGTGGC,0.366,0.785,0.319,-0.6,0.631,1.64,-0.533,-0.362
TAGCCTAGGCCAGATCGGGCCAGTATACGCTATA,-0.577,-0.451,-0.0912,-1.32,-0.625,0.522,-0.893,-0.924
CCGACTGGGGCAAAAAGGTTACCATACCATCCGG,2.34,1.8,1.6,-0.333,1.7,1.21,0.0277,0.374
CGTCCAATGTCAAAGGTCAGTGAAGAGATGACGG,4.3,5.61,5.43,1.04,6.57,2.97,0.388,1.07
TCTAGTTGGTCACGAAGGTCACACACGACGGGTA,4.07,4.7,5.06,1.09,4.24,3.02,1.5,2.09
CATCCAAGGTCAAGGTCAGTGAAAGAGACTCGAA,5.3,6.9,7.48,3.81,6.28,4.48,3.62,3.23
TAGGCTAGGTCATTGGGCCAGTATAGTACGCATC,2.94,3.67,4.61,1.54,2.5,2.54,0.641,1.09
GCGACTGTGGCAAAGCAGGTTACCATAAGGTTGG,0.168,-0.101,-0.193,-0.432,0.102,1.22,-0.306,-1.03
TTACCAAGGTGAAAGGTCGTTGATGCACGCCTTG,2.52,4.17,2.31,0.684,5.67,3.23,0.838,1.67
